We go through four molecules from PubChem BioAssay.

SMILES strings stand for the structures. Several values for one entry are separate records, joined by “and”; a condition that tells them apart may be missing. Identical values can stand only once. Activity calls are given as the source filed them. Unless noted, no rule for the calls is given here.

The nature of assay [1]: anti-His antibody binders, primary screen, artefact control for SMM control protein annotation, biochemical, small-molecule microarray, 635 nm fluorescence (AID 1128).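 Also: score merges feature fluorescence with signal-to-noise for each printed compound spot.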 To be noted: anti-His Alexa647 antibody binding, higher = more signal.
In assay [2] the test system is Human papillomavirus type 1a E7 protein (residues 1-88). The experiment in a line: HPV1a E7 small-molecule binders, primary screen, biochemical, small-molecule microarray, residues 1-88, 635 nm (AID 1129). To be noted: small-molecule microarray binding, fluorescence 635 nm; higher = more signal.
Assay [3] has as its target Focal adhesion kinase 1 (Homo sapiens) (UniProt Q05397). The experiment in a line: small-molecule microarray binders of FAK, primary screen, biochemical, 635/667 nm fluorescence, BSA, DTT (AID 1130).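 Also: composite of spot emission at 667 nm and signal to noise over triplicate slides.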 The note with it: PTK2 binding, 635 nm fluorescence, higher = more signal.
In assay [4] the test system is Fibrinogen (Alexa647-labelled). The experiment in a line: fibrinogen binders on compound microarrays, profiling panel, artefact control for SMM control-protein annotation, biochemical, small-molecule microarray, 635/667 nm fluorescence (AID 1131).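 Also: z-score merges 667 nm fluorescence with per-spot signal-to-noise over triplicate slides.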 To be noted: fibrinogen-A647 binding fluorescence, higher = more signal.
The target in assay [5] is Follistatin (Homo sapiens) (UniProt P19883). Description: follistatin binders on small-molecule microarrays, primary screen, biochemical, small-molecule microarray, 635/667 nm fluorescence (AID 1132). The note with it: FST binding, 635 nm fluorescence, higher = more signal.
Sequence of Follistatin (Homo sapiens) (P19883 whole entry, looked up): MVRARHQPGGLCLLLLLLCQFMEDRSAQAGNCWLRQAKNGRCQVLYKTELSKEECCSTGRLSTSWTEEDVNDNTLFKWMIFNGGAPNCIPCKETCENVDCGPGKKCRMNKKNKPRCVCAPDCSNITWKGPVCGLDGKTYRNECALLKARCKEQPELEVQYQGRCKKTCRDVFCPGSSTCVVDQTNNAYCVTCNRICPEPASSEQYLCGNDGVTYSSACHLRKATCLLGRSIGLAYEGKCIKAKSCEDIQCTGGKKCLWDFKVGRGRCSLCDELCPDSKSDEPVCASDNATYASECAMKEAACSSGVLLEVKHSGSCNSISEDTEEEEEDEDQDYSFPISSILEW
The target in assay [6] is Fibroblast growth factor 2 (Homo sapiens) (UniProt P09038). Description: FGF2 binders on small-molecule microarrays, primary screen, biochemical, small-molecule microarray, 635/667 nm fluorescence (AID 1133). To be noted: small-molecule microarray binding, FGF2, fluorescence 635/667; higher = more signal.
Sequence of Fibroblast growth factor 2 (Homo sapiens) (P09038 whole entry, looked up): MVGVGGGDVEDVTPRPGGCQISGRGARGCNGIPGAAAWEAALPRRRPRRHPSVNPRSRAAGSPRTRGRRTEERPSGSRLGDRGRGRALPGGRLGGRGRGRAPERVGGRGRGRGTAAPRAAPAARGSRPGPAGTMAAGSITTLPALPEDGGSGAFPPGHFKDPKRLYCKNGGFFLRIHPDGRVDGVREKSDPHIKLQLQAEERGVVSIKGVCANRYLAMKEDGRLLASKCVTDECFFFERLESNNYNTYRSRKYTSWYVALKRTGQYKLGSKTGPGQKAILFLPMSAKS
Assay [7] can be described thus: mitochondrial membrane potential change in A549 cells, profiling panel, cell-based, JC-1 fluorescence, basal, 24 h, 100 nL (AID 1138).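 Also: A549 lung adenocarcinoma cells under basal conditions with no added stimulus; test concentration not given here.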 To be noted: higher = more signal.
A further assay relates to Lefty1. Description: Lefty1 binders on small-molecule microarrays, primary screen, biochemical, small-molecule microarray, 635/667 nm fluorescence (AID 1139). The note with it: small-molecule microarray binding, fluorescence 635/667; higher = more signal.
Assay [8] has as its system wheat germ agglutinin (Triticum aestivum), Alexa647-labelled. Description: wheat germ agglutinin binders on compound microarrays, profiling panel, artefact control for SMM control-protein annotation, biochemical, small-molecule microarray, 635/667 nm fluorescence (AID 1140).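 Also: score merges 667 nm feature emission with signal to noise over triplicate slides.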 To be noted: WGA-A647 binding, 635 nm fluorescence, higher = more signal.
Assay [9] addresses Luciferin 4-monooxygenase (Photinus pyralis) (UniProt P08659). Description: firefly luciferase enzyme inhibitors, primary screen, biochemical, luminescence, purified enzyme, 2006 set (AID 1141).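 Also: cell-free assay with purified firefly luciferase at 100 ng per well in PBS; test concentration not given here.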 To be noted: SteadyGlo luminescence, 30 min, higher = more signal, called active from +8 up or from −8 down.
Assay [10] deals with Wnt5a (protein binding on small-molecule microarray). Description: Wnt5a binders on small-molecule microarray, primary screen, biophysical, 635/667 nm fluorescence (AID 1142).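 Also: fluorescence read at 667 nm with signal to noise per printed feature.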 To be noted: 635 nm fluorescence, higher = more signal.
Assay [11] is described as follows: cell viability in Huh7 cells, primary screen, cytotoxicity control for HCV replication inhibitor project, CellTiter-Glo luminescence, basal, 48 h (AID 1143).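 Also: Huh7 hepatoma cells carrying a hepatitis C replication reporter with no stimulus; test concentration not given here.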 To be noted: Huh7 HCV replicon, higher = more signal, called active from +8 up or from −8 down.
The nature of assay [12]: P. aeruginosa biofilm formation inhibitors, primary screen, PAO1 strain, BacTiter-Glo luminescence, LB-PBS (AID 1144). The note with it: 12 h, higher = more signal.
Assay [13] can be described thus: CREB reporter modulators without forskolin, primary screen, cell-based, PC12, CRE-LacZ reporter, unstimulated (AID 1145). To be noted: no forskolin, luminescence, 4.5 h, higher = more signal, called active from +8 up or from −8 down.
The nature of assay [14]: CREB reporter modulators under forskolin, primary screen, cell-based, PC12, CRE-LacZ reporter, forskolin-stimulated (AID 1146).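 Also: PC12 cells with 6xCRE LacZ reporter stimulated by forskolin 10 µM; beta-galactosidase reporter signal reflecting CREB driven transcription.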 To be noted: luminescence, 4.5 h, higher = more signal, called active from +8 up or from −8 down.
Assay [15] addresses Streptavidin (Streptomyces avidinii) (UniProt P22629). Description: streptavidin binders on small-molecule microarray, primary screen, artefact control for SMM compound annotation, biophysical, 635/667 nm fluorescence (AID 1147).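 Also: signal reflects streptavidin binding to arrayed compounds as a control protein.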 The note with it: streptavidin binding, higher = more signal.
Assay [16] is described as follows: small-molecule binders of probe aInhba, primary screen, biochemical, small-molecule microarray, 635/667 nm fluorescence (AID 1148).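 Also: score merges 667nm spot fluorescence with signal-to-noise for antibody binding to printed compounds.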 To be noted: higher = more signal.
Assay [17] concerns the target Torsin-1A (Homo sapiens) (UniProt O14656). Description: torsin A binders from cell lysate, primary screen, small-molecule microarray, wild-type, 635/667 nm (AID 1149). The note with it: COS7 hTOR1A-WT lysate, 635 nm fluorescence, higher = more signal.
The target is the same in assay [18]. The experiment in a line: small-molecule binders of mutant TOR1A in lysate, primary screen, cell lysate, small-molecule microarray, COS7 lysate, 635/667 nm fluorescence (AID 1150).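 Also: score pools 667 nm emission and signal to noise measuring lysate protein binding.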 The note with it: COS7 hTOR1A mutant lysate, 635 nm fluorescence, higher = more signal.
For assay [19], the system named is Sonic hedgehog protein (Shh). Description: small-molecule binders of Shh protein, primary screen, biochemical, small-molecule microarray, 635/667 nm fluorescence (AID 1151).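 Also: Shh protein binding to compounds spotted on small-molecule microarray slides; score combines spot fluorescence intensity with signal-to-noise across triplicate slides.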 The note with it: small-molecule microarray binding, 635 nm fluorescence; higher = more signal.

Sequence of Torsin-1A (Homo sapiens) (O14656 whole entry, looked up): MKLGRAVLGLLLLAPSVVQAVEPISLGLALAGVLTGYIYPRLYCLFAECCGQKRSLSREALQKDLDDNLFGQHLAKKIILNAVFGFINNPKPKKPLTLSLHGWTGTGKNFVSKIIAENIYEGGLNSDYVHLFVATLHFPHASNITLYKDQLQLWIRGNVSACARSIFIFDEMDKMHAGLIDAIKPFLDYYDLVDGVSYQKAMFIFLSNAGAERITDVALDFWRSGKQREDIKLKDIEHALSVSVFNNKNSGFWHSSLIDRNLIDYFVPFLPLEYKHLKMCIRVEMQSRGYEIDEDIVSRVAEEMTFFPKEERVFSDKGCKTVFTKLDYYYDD
Sequence of Luciferin 4-monooxygenase (Photinus pyralis) (P08659 whole entry, looked up): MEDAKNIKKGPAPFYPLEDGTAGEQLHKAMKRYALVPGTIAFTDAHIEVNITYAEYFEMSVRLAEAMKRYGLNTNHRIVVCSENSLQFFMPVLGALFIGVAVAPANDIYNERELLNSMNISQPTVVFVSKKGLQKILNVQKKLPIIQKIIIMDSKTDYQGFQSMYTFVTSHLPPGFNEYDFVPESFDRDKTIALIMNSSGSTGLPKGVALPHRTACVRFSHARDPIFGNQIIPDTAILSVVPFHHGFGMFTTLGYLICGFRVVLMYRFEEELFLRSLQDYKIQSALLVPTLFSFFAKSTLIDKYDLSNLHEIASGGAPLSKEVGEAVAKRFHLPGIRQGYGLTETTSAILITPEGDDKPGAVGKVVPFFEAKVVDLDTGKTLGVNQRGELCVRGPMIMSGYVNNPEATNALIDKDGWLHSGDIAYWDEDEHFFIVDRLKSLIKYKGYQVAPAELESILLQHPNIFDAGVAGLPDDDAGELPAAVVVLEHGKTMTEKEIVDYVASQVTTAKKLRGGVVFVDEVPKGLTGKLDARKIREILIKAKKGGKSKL
Sequence of Focal adhesion kinase 1 (Homo sapiens) (Q05397 whole entry, looked up): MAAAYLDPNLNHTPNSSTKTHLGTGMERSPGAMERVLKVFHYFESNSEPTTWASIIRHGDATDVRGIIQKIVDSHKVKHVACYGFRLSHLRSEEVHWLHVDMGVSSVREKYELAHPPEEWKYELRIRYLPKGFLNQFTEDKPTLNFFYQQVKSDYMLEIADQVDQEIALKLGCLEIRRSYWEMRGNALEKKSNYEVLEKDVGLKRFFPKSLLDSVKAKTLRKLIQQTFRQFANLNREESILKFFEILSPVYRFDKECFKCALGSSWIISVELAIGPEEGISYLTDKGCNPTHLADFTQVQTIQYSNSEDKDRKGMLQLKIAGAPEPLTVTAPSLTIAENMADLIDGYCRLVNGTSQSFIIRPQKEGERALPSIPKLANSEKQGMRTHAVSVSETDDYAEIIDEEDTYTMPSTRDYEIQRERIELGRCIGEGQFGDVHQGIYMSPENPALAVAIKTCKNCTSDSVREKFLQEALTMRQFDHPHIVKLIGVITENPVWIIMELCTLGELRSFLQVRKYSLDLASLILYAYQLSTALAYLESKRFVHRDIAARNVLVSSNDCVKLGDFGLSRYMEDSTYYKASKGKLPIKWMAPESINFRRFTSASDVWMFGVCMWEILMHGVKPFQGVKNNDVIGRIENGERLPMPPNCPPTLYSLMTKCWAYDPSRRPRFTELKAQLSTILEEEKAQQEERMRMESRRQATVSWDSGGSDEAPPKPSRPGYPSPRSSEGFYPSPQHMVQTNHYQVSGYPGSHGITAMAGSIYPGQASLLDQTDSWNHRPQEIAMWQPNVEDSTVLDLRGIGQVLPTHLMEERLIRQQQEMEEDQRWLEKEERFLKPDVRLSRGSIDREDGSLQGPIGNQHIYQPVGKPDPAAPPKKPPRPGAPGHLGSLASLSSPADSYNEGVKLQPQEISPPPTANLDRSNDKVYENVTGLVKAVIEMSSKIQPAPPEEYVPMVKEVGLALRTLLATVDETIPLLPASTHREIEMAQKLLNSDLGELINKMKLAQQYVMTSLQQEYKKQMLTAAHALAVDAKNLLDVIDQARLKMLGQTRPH
Sequence of Streptavidin (Streptomyces avidinii) (P22629 whole entry, looked up): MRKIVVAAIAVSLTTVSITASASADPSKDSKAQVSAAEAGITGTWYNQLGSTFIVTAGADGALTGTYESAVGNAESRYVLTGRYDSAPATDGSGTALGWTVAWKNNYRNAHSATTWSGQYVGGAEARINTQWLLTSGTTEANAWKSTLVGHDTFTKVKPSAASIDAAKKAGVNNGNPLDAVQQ

Consider `C=CCN(CCCC)C(=O)C1N(C(C)(C)CO)C(=O)C2C(C(=O)O)C3C=CC21O3` (stereo not given), for which the composite z-score in assay [1] is -0.767 and -0.57; in assay [2] it was -1.26 and -1.35; in assay [3] it was -0.909 and -1.23; in assay [4], -4.07 and -1.59; in assay [5] it was -2.17 and -2.38; in assay [6], -1.42 and -1.18. The composite z-score in the assay on Lefty1 was -1.93 and -1.64; in assay [8], -0.788 and -0.799; in assay [10] it was -1.3 and -0.176; in assay [15] it was -1.54 and -1.29; in assay [16] it was -0.208 and -0.157; in the assay with Torsin-1A (Homo sapiens) [17] it was -2.92 and -2.18. Also, the composite z-score in the assay with Torsin-1A (Homo sapiens) [18] is -2.77 and -2.67; in assay [19] it was -1.07 and -0.475. Further, the z-score was -0.628 and -0.501 in assay [7]; 1.12 (inactive) and 0.853 (inactive) in assay [9]; 0.194 (inactive) and -0.11 (inactive) in assay [11]; 0.264 (inactive) and 1.42 (inactive) in [12]; -0.627 (inactive) and -0.611 (inactive) in assay [13]; -0.414 (inactive) and -0.388 (inactive) in assay [14].

As to `CC(C)OC(=O)C=C1C[C@@H](c2cccc(C(F)(F)F)c2)O[C@@H](c2cccc(C(F)(F)F)c2)O1`, the composite z-score in assay [1] is 0.143 and 0.877; in [2], 1.17 and 0.699; in [3], 0.805 and 0.224; in assay [4], 0.795 and 0.302; in [5] it was -0.618 and -1.57; in assay [6], -0.496 and -0.841. The composite z-score with Lefty1 is -0.392 and -0.925; in assay [8], 0.627 and 0.443; in [10] it was 0.0895 and -0.51; in assay [15], 0.0863 and 0.0717; in assay [16], -0.0313 and -0.2; with Torsin-1A (Homo sapiens) [17], 0.704 and 2.6. For the same molecule, the composite z-score with Torsin-1A (Homo sapiens) [18] is 1.17 and 0.366; in assay [19], -0.0088 and -0.758. In addition, the z-score in assay [7] was 1.52 and 2.59; in assay [9] it was -0.864 (inactive) and 0.747 (inactive); in [11], -0.53 (inactive) and -2.72 (inactive); in assay [12] it was -0.539 (inactive) and 0.216 (inactive); in assay [13] it was -0.284 (inactive) and 0.379 (inactive); in [14], -0.126 (inactive) and 1.11 (inactive).

For `Cc1cc2c(nc1C)CCCN2CC(C)ON=C[C@@H](C)[C@H](OCc1ccccc1)C(C)C` (stereo not given in full), the composite z-score is -0.265 in assay [1]; -1.26 in assay [2]; 0.252 in assay [3]; -0.709 in assay [4]; 0.141 in assay [5]; -0.0657 in assay [6]. For the same molecule, the composite z-score with Lefty1 is 0.254; in assay [8], -0.911; in assay [10], -0.0264; in assay [15], -0.254; in assay [16] it was -0.016; with Torsin-1A (Homo sapiens) [17], -0.209. Also, the composite z-score with Torsin-1A (Homo sapiens) [18] was 0.22; in [19], 0.513. In addition, the z-score is -0.7 in assay [7]; 0.765 (inactive) in [9]; 0.615 (inactive) in assay [11]; 0.461 (inactive) in [12]; 0.248 (inactive) in assay [13]; 0.317 (inactive) in [14].

For the molecule `C=CCN(C(=O)C(c1cccs1)N(C(=O)/C=C\C(=O)O)c1ccc(CCO)cc1)c1ccc(OC)cc1` (stereo not given), the composite z-score in [1] is 0.502 and -2.51; in assay [2], -0.979 and -1.34; in [3] it was 0.32 and -0.445; in assay [4], -1.36 and -2.21; in [5], -1.14 and -3.18; in assay [6] it was -2.42 and -2. In addition, the composite z-score in the assay on Lefty1 is -0.91 and -2.42; in assay [8], -0.4 and -0.894; in [10], -1.21 and -1.14; in [15] it was -1.31 and -0.93; in assay [16], -0.257 and -0.203; with Torsin-1A (Homo sapiens) [17], -3.35 and -2.12. Moreover, the composite z-score in the assay with Torsin-1A (Homo sapiens) [18] was 0.425 and -1.7; in [19], -1.17 and -0.672. Moreover, the z-score in [7] was 0.413 and 1.3; in assay [9], -1.62 (inactive) and -1.01 (inactive); in assay [11] it was 0.369 (inactive) and 0.0408 (inactive); in assay [12] it was -2.25 (inactive) and -0.545 (inactive); in [13], -0.358 (inactive) and 0.463 (inactive); in [14], -0.308 (inactive) and 0.311 (inactive).
